Molecules are shown by their SMILES. Where “and” joins values, the source holds several entries; their conditions need not be identical. Equal entries are not always repeated. Records with an inconclusive call do not appear. Where a structure was tested more than once in an assay, its records may differ in their call. Unmarked numbers belong to inactive results. Calls of active or inactive are those of the source. The call rests on the fitted dose curve; in most records, active means well fitted inhibition curve with a large enough effect; inconclusive means small, poorly fitted or top-dose-only effect; inactive means flat fitted curve, though single readings scatter.

One experiment relates to CRL-7250. As to the kind of experiment: Cytotoxic Profiling of Annotated Libraries Using Quantitative High-Throughput Screening (AID 1296008). Further: nearly all actives have a fitted effect of over 60% in size. The settings on record: Five cell lines viability, CellTiter-Glo ATP luminescence, 48-72 h; max response: stronger effect = lower value. The method in brief:
(§1)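 Compounds were pin-transferred onto cells and incubated 48 or 72 hr at 37 degree Celsius, 95% humidity. CellTiter-Glo was added, plates sat 10 min at room temperature, then ATP-coupled luminescence was imaged as the viability read-out.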

In another experiment the test system is HEK293. The description is as above. The settings on record: Five cell lines viability, CellTiter-Glo ATP luminescence, 48-72 h; max response: stronger effect = lower value. The method in brief: as §1
On the % scale 0 is the no-effect control and ±100 the full control effect; potency means the concentration at half of the fitted maximal effect.

For `Nc1nc(NCCNc2ncc(-n3ccnc3)c(-c3ccc(Cl)cc3Cl)n2)ccc1[N+](=O)[O-]`, the Potency in the experiment on CRL-7250 was 5.8 µM (active). In addition, the results for the max response in the experiment with CRL-7250 and in the experiment with HEK293 were -3.28% and 4.96%, respectively.

Consider `CN(C)CC(C)(C)CNc1nn2c(-c3ccccc3)nnc2cc1C1CCC1`, for which, in the experiment with CRL-7250, the max response was -13.8% and the call was inactive. Further, in the experiment on HEK293, the Potency was 4.18 µM (active) and the result was inactive.

With `O=C(c1cncc(Br)c1)N1CCC(N2CCCC2)CC1`, in the experiment on CRL-7250, the max response is -7.35% and the compound was classed as inactive. Further, in the experiment with HEK293, the max response is 2.69% and -9.71%.

Take `Cn1c(CNc2ccc(C(=N)N)cc2)nc2cc(C(=O)N(CCC(=O)O)c3ccccn3)ccc21`: the Potency with CRL-7250 was 7.24 µM (active). Besides, the figures for the max response with CRL-7250 and with HEK293 were -5.55% and -4.52%, respectively.

`CNC(=O)c1ccc(N2C(=S)N(c3cnc(C#N)c(C(F)(F)F)c3)C(=O)C23CCC3)cc1F`: in the experiment with CRL-7250, the max response was -2.94%. Besides, the compound was classed as inactive in the experiment on CRL-7250 and in the experiment with HEK293.

Consider `CCCCCN(CCC12CC3CC(CC(C3)C1)C2)C(=O)NCCCc1ccncc1`, for which the max response in the experiment on CRL-7250 was -19%.

On to `O=C(O)CCCc1c[nH]c2ccccc12`, for which, in the experiment with CRL-7250, the max response was -4.82% and the result was inactive. The max response in the experiment on HEK293 is -0.171% and -7.8%.

Consider `Cc1ccc2nc(NC(=O)CSc3nc4c(c(=O)n3-c3ccccc3)SCC4)sc2c1`, for which, in the experiment on CRL-7250, the Potency is 13.2 µM (active) and the max response was 3.83%. Besides, the call with HEK293 was inactive.

Turning to `CS(=O)(=O)c1ccc(-c2cnc(N)c(C(=O)Nc3ccccc3)n2)cc1`, in the experiment on CRL-7250, the max response was -11% and the compound was classed as inactive. Further, in the experiment with HEK293, the Potency is 11.6 µM (active).

On to `COc1cc2c(Oc3ccc4[nH]c(C)cc4c3F)ncnc2cc1OCCCN1CCCC1`, for which, in the experiment with CRL-7250, the Potency was 8.2 µM (active).

Regarding `CCN(CC)CCCCNc1ncc2cc(-c3cc(OC)cc(OC)c3)c(NC(=O)NC(C)(C)C)nc2n1`, the Potency was 0.264 µM (active) in the experiment on CRL-7250 and 4.18 µM (active) in the experiment with HEK293.

As to `O=C(C=Cc1cccc(S(=O)(=O)Nc2ccccc2)c1)NO`, the figures for the Potency in the experiment with CRL-7250 and in the experiment with HEK293 were 21.5 µM (active) and 19.1 µM (active), respectively.

With `Cc1nc(N)ncc1-c1nc(N2CCOCC2)c2sc(C(C)(C)O)cc2n1`, the Potency in the experiment with CRL-7250 was 2.59 µM (active); in the experiment with HEK293 it was 1.18 µM (active) and 1.3 µM (active).

`CC(C)(C)c1cnc(CSc2cnc(NC(=O)C3CCNCC3)s2)o1`: the Potency with CRL-7250 is 0.132 µM (active); in the experiment with HEK293, 0.418 µM (active).

Regarding `CS(=O)(=O)N1CCN(Cc2cc3nc(-c4cccc5[nH]ncc45)nc(N4CCOCC4)c3s2)CC1`, the Potency with CRL-7250 was 1.05 µM (active) and 1.64 µM (active); in the experiment on HEK293 it was 372 nM (active) and 1.84 µM (active).

For the compound `Cc1cccc(C=NNc2cc(N3CCOCC3)nc(OCCc3ccccn3)n2)c1`, the max response with CRL-7250 was -4.72%. Further, the Potency in the experiment on HEK293 was 5.9 µM (active).

In the case of `CNC(=O)c1ccccc1Nc1nc(Nc2ccc(N3CCOCC3)cc2OC)ncc1Cl`, the Potency was 7.43 µM (active) and 4.11 µM (active) with CRL-7250; 3.32 µM (active) in the experiment on HEK293.

`O=C(O)Cn1nnc(-c2cc(N3CCC(Oc4cc(F)ccc4Br)CC3)no2)n1`: the max response in the experiment with CRL-7250 is 1.84% and -2.26%. For the same compound, the Potency in the experiment with HEK293 is 1.18 µM (active) and 1.3 µM (active).

`CC(C)Nc1cc(C(F)(F)F)cc2nc(NC(=O)c3cccnc3)nn12`: the max response in the experiment with CRL-7250 was -10.3% and 1%; in the experiment with HEK293 it was -16.8%.

As for `COc1cc(C)c(Sc2cnc(NC(=O)c3ccc(CNC(C)C(C)C)cc3)s2)cc1C(=O)N1CCN(C(C)=O)CC1` (centres undefined), the Potency in the experiment with CRL-7250 is 23.5 µM (active); with HEK293 it was 14.8 µM (active) and 11.6 µM (active).

`Cc1[nH]nc2ccc(-c3cncc(OC[C@@H](N)Cc4ccccc4)c3)cc12`: the Potency is 2.64 µM (active) and 5.8 µM (active) with CRL-7250; 209 nM (active) and 651 nM (active) in the experiment with HEK293.

Take `COC(=O)[C@]12CCC(C)(C)C[C@@H]1[C@@H]1C(=O)C=C3[C@@]4(C)C=C(C#N)C(=O)C(C)(C)[C@@H]4CC[C@@]3(C)[C@]1(C)CC2`: the Potency in the experiment on CRL-7250 is 4.69 µM (active); in the experiment with HEK293 it was 2.96 µM (active).

For `CNC(=O)c1nn(C)c2c1C(C)(C)Cc1cnc(Nc3ccc(N4CCN(C)CC4)cc3)nc1-2`, the Potency in the experiment on CRL-7250 is 46.9 nM (active) and 580 nM (active); in the experiment with HEK293 it was 1.16 µM (active).

Regarding `CC[C@@H]1C(=O)N(C)c2cnc(Nc3ccc(C(=O)NC4CCC(N5CCN(CC6CC6)CC5)CC4)cc3OC)nc2N1C(C)C` (some centres undefined), the Potency with CRL-7250 was 332 nM (active) and 14.6 µM (active); in the experiment on HEK293 it was 26.4 nM (active) and 20.6 nM (active) and 13 nM (active).

For `COc1cc(=C2C=c3ccccc3=N2)[nH]c1=Cc1[nH]c(C)cc1C`, the Potency is 11.8 µM (active) in the experiment on CRL-7250 and 8.33 µM (active) in the experiment on HEK293.

As to `COc1ccc(CC2SC(=O)NC2=O)cc1C(=O)NCc1ccc(C(F)(F)F)cc1` (centres undefined), the Potency in the experiment with CRL-7250 is 11.8 µM (active). Moreover, in the experiment with HEK293, the max response is -1.55%.

The values above are taken from PubChem BioAssay (NCATS).
